High-throughput results: PubChem, National Center for Advancing Translational Sciences (NCATS)
Cruzain inh noDet – qHTS Assay for Promiscuous and Specific Inhibitors of Cruzain (without detergent); Cruzipain (Trypanosoma cruzi), P25779; purified cruzain, Z-FR-AMC fluorescence, no detergent; Potency, µM, usual class: inhibitors; 2.3% of 200,000 active; note: nearly all actives have a fitted effect of over 40% in size
Target sequence (P25779 123-467 limits assumed): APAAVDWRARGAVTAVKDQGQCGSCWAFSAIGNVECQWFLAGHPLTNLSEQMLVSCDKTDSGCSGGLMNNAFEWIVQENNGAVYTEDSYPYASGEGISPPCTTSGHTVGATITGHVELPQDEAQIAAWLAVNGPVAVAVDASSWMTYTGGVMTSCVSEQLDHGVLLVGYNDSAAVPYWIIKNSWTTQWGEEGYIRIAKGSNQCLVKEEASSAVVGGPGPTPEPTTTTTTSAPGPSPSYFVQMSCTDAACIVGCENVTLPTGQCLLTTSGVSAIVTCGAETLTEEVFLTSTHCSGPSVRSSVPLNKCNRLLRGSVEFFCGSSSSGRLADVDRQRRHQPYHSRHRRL
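Detergent-free condition (0.00005% Triton X-100) in acetate buffer pH 5.5 with DTT. 1.5 nM enzyme and compound were pre-mixed 15 min, then 2 uM Z-FR-AMC substrate added; reaction progress from fluorescence change between first and third reads (60 s).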
Cruzain Triton – qHTS Assay for Promiscuous and Specific Inhibitors of Cruzain (with detergent); Potency, µM, usual class: inhibitors; Cruzipain (Trypanosoma cruzi), P25779; purified cruzain, Z-FR-AMC fluorescence, 0.01% Triton; 0.43% of 200,000 active; note: nearly all actives have a fitted effect of over 40% in size
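Detergent-containing run (0.01% Triton X-100) in acetate buffer pH 5.5 with 5 mM DTT: enzyme at 1.5 nM final, 15 min compound preincubation at room temperature, then 2 uM Z-FR-AMC substrate. Activity taken as 60 s fluorescence increase at 360/450 nm.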
Each line names hits and unclear results; the compound was inactive in the other large screens. A selection: hits, their analogues and other compounds. The true share with any hit is near 2.5%. Calls come from the whole dose curve; as a rule, active = well fitted curve in the direction sought with a large enough effect; inconclusive = small, poorly fitted or top-dose-only effect, or another doubt; inactive = no such curve, though single readings can be large; an effect the other way counts as inactive or inconclusive.

O=C(Nc1ccc(Cl)cc1)[C@@H]1[C@@H]2C(=O)N(c3ccc4ccccc4c3)C(=O)[C@@H]2[C@H]2C=CC=NN21	Cruzain inh noDet 16µM
COc1ccc(-n2ncc(C(=O)NCc3ccc4c(c3)OCO4)c2C2CCN(C(=O)OC(C)(C)C)CC2)cc1	none
Cc1ccc2nc(/C(C#N)=C/c3ccc(-c4ccc(F)cc4F)o3)[nH]c2c1	Cruzain inh noDet 10µM
CCOC(=O)c1cc(-c2ccccc2)n(-c2cccc(C(=O)N(C)c3ccc(C)cc3)c2)c1C	none
Oc1c(CN2CCc3ccccc3C2)cc(Cl)c2cccnc12	none
CCOC(=O)C1=C(CS(=O)(=O)c2ccc(F)c(C)c2)NC(=O)NC1c1ccccc1OC (configuration not stated)	none
CC(C)(CC(=O)Nc1ccccc1)C(=O)O	none
CCOC(=O)c1ccc2c(c1)N(Cc1ccccc1)C(=O)c1ccccc1S2	none
CC(=O)c1cccc(NC(=O)COc2ccccc2)c1	none
CCOC(=O)c1c(-c2ccc(OCC)cc2)csc1NC(=O)CCN1C(=O)c2ccccc2C1=O	Cruzain inh noDet inconclusive
S=C(NCc1ccncc1)Nc1cccc(Cl)c1	none
Oc1ccc(C=Nc2ccc3ncccc3c2)c(O)c1	Cruzain inh noDet 16µM
CCC(=O)Nc1nnc(SCC(=O)c2ccc3c(c2)Cc2ccccc2-3)s1	Cruzain inh noDet 20µM
Cc1cccc(C)c1Nc1nnc(SCc2nc3ccccc3s2)s1	Cruzain inh noDet 31.6µM
CCOc1ccc(NC(=O)N(Cc2cn(CC)c3ccccc23)C2CCCCCC2)cc1	none
COc1ccc(/C=N/NC(=S)Nc2ccccc2)cc1COc1ccc(F)cc1	Cruzain inh noDet 7.94µM
Cc1c(C(=O)N(Cc2ccccc2F)C2CCS(=O)(=O)C2)oc2ccc(F)cc12 (configuration not stated)	none
O=C(O)c1ccc(COc2c(F)c(F)c(F)c(F)c2F)o1	Cruzain inh noDet 15.8µM, Cruzain Triton 28.2µM
CCN(C(=O)c1nn(-c2ccc(OC)c(Cl)c2)c(=O)c2c1c1ccccc1n2C)c1cc(OC)ccc1OC	none
CCc1ccc(NC(=O)CS(=O)CC(=O)NC(C)CCc2ccco2)cc1 (configuration not stated)	Cruzain inh noDet 25.1µM
CCOc1ccc(CCNC(=O)c2nn(C)c3c2CSc2ccccc2-3)cc1	none
O=C(NCc1ccc2c(c1)OCO2)c1cccc(C(=O)NCc2ccc3c(c2)OCO3)c1	none
CC(=O)N1CCCc2cc(S(=O)(=O)N3CCC(C(=O)NCc4ccccc4Cl)CC3)ccc21	none
O=C1C[C@H]2C(=O)[C@@H]1[C@@H](C(=O)O)[C@H]2C(=O)O	none
COc1ccc2ccccc2c1C1CC(=O)N2CN(C3CCCCC3)CSC2=C1C#N (configuration not stated)	Cruzain inh noDet inconclusive
O=C(COC(=O)c1n[nH]c2ccccc12)Nc1ccc([N+](=O)[O-])cc1	Cruzain inh noDet 10µM
O=C(Cn1c(=O)c2sccc2n(CC(=O)Nc2ccc(Cl)cc2Cl)c1=O)NCCc1ccccc1	none
COc1cc(/C=C2/N=C(C3CCCCC3)OC2=O)cc(OC)c1OC	Cruzain inh noDet 2.5µM, Cruzain Triton 2.5µM
Cc1cc(C)c2c(-n3cccc3)c(C(=O)NCCCN3CCCCC3C)sc2n1 (configuration not stated)	none
Cc1ccc(NC(=O)CN2C(=O)CSc3ccc(S(=O)(=O)N(C)C)cc32)cc1C	none
Cc1sc(NC(=O)c2cccc([N+](=O)[O-])c2)c(C(N)=O)c1-c1ccc(C(C)(C)C)cc1	Cruzain inh noDet 13µM
N#Cc1ccc(N/N=C/c2cn(-c3ccccc3)nc2-c2ccccc2)c([N+](=O)[O-])c1	Cruzain inh noDet 5.01µM
Cc1ccc2[nH]c3c(NCCN4CCOCC4)ncnc3c2c1	Cruzain inh noDet 20µM
COc1ccc(/C=N/NC(=O)c2[nH]c3ccc(Br)cc3c2-c2ccccc2)cc1	Cruzain inh noDet inconclusive
C/C(CCN1CCc2nc(-c3ccccc3)c(-c3ccccc3)cc2C1)=N\O[C@@H](C)c1cc(-c2c(C)cc(C)cc2C)no1	Cruzain inh noDet 20µM
O=C(Nc1ccc(F)cc1)Nc1ccc(Cl)cn1	none
CC1=NC(Nc2nc(C)c3ccccc3n2)=NC(C)(C)C1	Cruzain inh noDet 16µM, Cruzain Triton 20µM
CCCC1=NN2C(=N)/C(=C\c3cc(C)n(-c4cccc(C)c4)c3C)C(=O)N=C2S1	Cruzain inh noDet inconclusive
CC1CCc2sc(NC(=S)NC(=O)c3ccccc3)c(C#N)c2C1 (configuration not stated)	Cruzain inh noDet 25µM
O=C(O)CCCCn1cnc2c(=S)nc[nH]c21	none
CN(C)CC/C=C1/c2ccccc2Sc2c(O)cc(Cl)cc21	Cruzain inh noDet 25.1µM
CCCN(CCC)C(=O)Cn1nnc2sc(-c3ccccc3)cc2c1=O	none
C[N+]1(C)CCc2cc(O)c(O)cc2[C@H]1Cc1ccc(O)c(O)c1	none
CCOc1ccccc1-c1nc(-c2ccc(NC(=O)Cc3ccccc3OC)cc2)no1	Cruzain inh noDet 25µM
O=C(NCc1ccco1)c1sc2ccccc2c1Cl	Cruzain inh noDet 25µM, Cruzain Triton inconclusive
O=C(CN1C(=O)C2(SCC(=O)N2c2cccc(Cl)c2)c2ccccc21)NCCc1ccccc1 (configuration not stated)	none
O=C(N/N=C/c1c(O)n(CCC2=CCCCC2)c(=O)[nH]c1=O)c1ccccc1	Cruzain inh noDet 25µM
COC(=O)[C@H](Cc1ccccc1)NC(=O)O[C@@H]1C(=O)c2ccc(OC)cc2O[C@H]1c1cccc(C(F)(F)F)c1	none
O=C(CSc1nc(-c2ccccc2)no1)N1CCCCC1	none
COc1cc(Cl)cc2c1Sc1ccccc1/C2=C/CCN(C)C	none
CCCCNN	none
O=C(Nc1ccc(NC(=O)C23CC4CC(CC(C4)C2)C3)cc1)c1cc(F)c(F)cc1Cl	Cruzain inh noDet 25.1µM
COC(=O)c1ccc(NC(=O)COc2ccccc2OC)cc1	none
Cc1cccc(NC(=O)Cn2cc(C(=O)C3CCCCC3)c3ccccc32)c1	none
Cc1ccc(Nc2c3c(nc4nncn24)CCC3)c(C)c1	none
N#Cc1c(NC(=O)c2ccc(-c3ccccc3[N+](=O)[O-])o2)sc2c1CCCC2	Cruzain inh noDet inconclusive
COc1ccc(-c2[nH]n(-c3ccc([N+](=O)[O-])cc3)c(=O)c2C=NCc2ccncc2)cc1	Cruzain inh noDet inconclusive
O=C(N/N=C\c1ccc2c(c1)OCO2)c1ccco1	none
N=C(c1ccc2ccccc2c1)c1ccccc1Cc1ccccc1	none
Cc1ccc2nc(/C(C#N)=C/c3ccc(-c4cccc([N+](=O)[O-])c4)o3)[nH]c2c1	Cruzain inh noDet inconclusive
CC(C)[C@@H]1NC(=O)c2cc([N+](=O)[O-])cc(I)c2NCC[C@@H](C(N)=O)NC(=O)[C@H](CO)NC1=O	Cruzain inh noDet inconclusive
Cc1ccc(NC(=S)NC(=O)c2ccc(F)cc2)cc1S(=O)(=O)Nc1ccccc1Cl	Cruzain inh noDet inconclusive
